High-throughput results as filed in PubChem.
Sampled rows, rich in hits. Any-hit rate of the full collection: about 1.2%.
Yeast superoxide: yeast age-related superoxide inhibition as caloric restriction mimetic; superoxide response (% of plate mean), % at 10 µM; AID 2690; S. cerevisiae aged cells, superoxide DHE fluorescence; stronger effect = lower value; hit rate 0.18% among 330,000;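 active = superoxide response under a set limit, about three screen SD below normal, cut at about 65% in these data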;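 note: yeast aged for seven days with compound at 30 °C before DHE staining; 100% = average MFI of all compound-treated wells on the plate with controls excluded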
ABCB6 inh 2: human ABCB6 transporter inhibition | Q9NP58 | K562-ABCB6 porphyrin accumulation, flow cytometry, 1 h; stronger effect = lower value | fluorescence ratio to DMSO, % at 10 µM | hit rate 0.19% among 360,000 | AID 602162;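 active = fluorescence ratio to DMSO below 75%, the collection mean minus 3 SD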;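 note: signal is porphyrin accumulated inside mitochondria; 100% equals median channel fluorescence of DMSO control wells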
SKN-1 block: blocks SKN-1 activity in C. elegans; C. elegans VP596 Pgst-4::GFP/RFP ratio, acrylamide-induced, 24 h; inhibition, % at 21.8 µM; hit rate 0.49% among 360,000; AID 624304;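 active = interference check ratio from 0.5 to 1.5 plus GFP to RFP signal ratio inhibition reaching or exceeding a fixed threshold, cut at about 30% in these data, passing the limit was not always enough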
Platelet DG rel: modulates dense granule release in human platelets; inhibition, %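 (compounds screened at 7.5 µM in platelet-rich plasma)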; hit rate 0.22% among 300,000; human platelet-rich plasma, SFLLRN dense granule ATP release, luminescence;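 active = mean replicate score, as percent of positive control, at or above 50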
VLA-4 inh: inhibition in a human VLA-4 binding assay | AID 2557 | inhibition, % (about 7 µM as worked out from the volumes in the protocol) | P13612 | VLA-4 expressing cells, ligand binding flow cytometry | hit rate 0.2% among 330,000; in the data active = inhibition above about 50%
Target sequence (P13612 whole entry, looked up): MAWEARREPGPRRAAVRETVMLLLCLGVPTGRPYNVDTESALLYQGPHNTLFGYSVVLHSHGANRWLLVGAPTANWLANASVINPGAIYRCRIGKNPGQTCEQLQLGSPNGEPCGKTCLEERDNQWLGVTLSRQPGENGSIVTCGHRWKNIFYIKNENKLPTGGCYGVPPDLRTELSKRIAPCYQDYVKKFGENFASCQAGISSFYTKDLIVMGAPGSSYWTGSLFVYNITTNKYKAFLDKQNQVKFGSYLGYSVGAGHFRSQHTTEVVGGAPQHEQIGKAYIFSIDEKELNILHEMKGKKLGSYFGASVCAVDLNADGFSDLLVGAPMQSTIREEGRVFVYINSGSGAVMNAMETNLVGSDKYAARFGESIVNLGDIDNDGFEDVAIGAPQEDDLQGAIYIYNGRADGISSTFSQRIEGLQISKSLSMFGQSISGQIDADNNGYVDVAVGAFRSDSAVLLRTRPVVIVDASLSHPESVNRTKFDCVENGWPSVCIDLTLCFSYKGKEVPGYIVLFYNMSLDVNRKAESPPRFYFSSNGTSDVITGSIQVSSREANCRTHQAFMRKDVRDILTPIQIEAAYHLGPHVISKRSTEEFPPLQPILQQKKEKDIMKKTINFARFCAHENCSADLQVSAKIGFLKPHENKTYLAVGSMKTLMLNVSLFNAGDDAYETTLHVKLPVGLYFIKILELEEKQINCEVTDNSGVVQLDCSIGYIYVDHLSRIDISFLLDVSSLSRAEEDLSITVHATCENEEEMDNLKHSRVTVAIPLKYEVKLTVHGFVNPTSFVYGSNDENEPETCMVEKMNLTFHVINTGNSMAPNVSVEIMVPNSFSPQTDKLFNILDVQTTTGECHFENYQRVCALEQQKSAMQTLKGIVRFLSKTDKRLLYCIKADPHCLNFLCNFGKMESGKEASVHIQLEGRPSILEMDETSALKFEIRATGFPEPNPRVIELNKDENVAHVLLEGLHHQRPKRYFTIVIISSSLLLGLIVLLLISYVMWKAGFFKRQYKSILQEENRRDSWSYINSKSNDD
The depositor's hits bear a star; x = no result shown.

SMILES | Yeast superoxide | ABCB6 inh 2 | SKN-1 block | Platelet DG rel | VLA-4 inh
O=C(Nc1ccc(C#Cc2ccccc2)cc1)C1CC1 | 87.0 | 100.0 | 46.9* | -0.6 | 10.2
O=C(CCn1c(=O)c2ccccc2n(CC(=O)NCCC2=CCCCC2)c1=O)NCc1ccco1 | 105.6 | 97.0 | 35.1* | x | 8.7
COc1ccc(/C=N/Nc2ccc(C(=O)O)cc2)cc1Br | 89.5 | 101.0 | 18.3 | 68.1* | 1.1
O=C(OCCCCN1C(=O)c2ccccc2C1=O)c1ccc(S(=O)(=O)N2CCCC2)cc1 | 97.5 | 112.0 | -8.0 | 58.0* | 12.7
CSc1ncc(Cl)c(C(=O)Nc2cccc3ccccc23)n1 | 98.3 | 101.0 | 3.5 | -4.3 | 0.1
Nc1cc(-c2ccc(Cl)cc2)nn1S(=O)(=O)c1cccc2nsnc12 | 107.9 | 94.0 | -3.5 | -10.7 | 36.9
COc1ccc([N+](=O)[O-])cc1NC(=O)C(C)OC(=O)CSC(C)C(=O)Nc1cc(C)on1 (stereo unspecified) | 97.5 | 94.0 | 37.1* | 3.2 | -4.3
COc1cc(OC)cc(C2=Cc3ccccc3C(CC(C)=O)N2c2ccc(C#CCCO)cc2)c1 (stereo unspecified) | x | 100.0 | 6.7 | x | x
CCOC(=O)Cn1c(=O)n(Cc2ccco2)c(=O)c2ccc(C(=O)NC3CCCC3)cc21 | 90.3 | 98.0 | -14.4 | 89.6* | -4.5
Cc1ccc(NC(=O)CSCc2cc(=O)n3ccsc3n2)cc1 | 96.1 | 96.0 | 33.8* | 2.3 | -0.4
CCOc1cc(CNC2CCCC2)cc(Cl)c1OCc1ccccc1 | 97.5 | 96.0 | 55.9* | 13.5 | -0.7
CCc1nc2ccc(C(=O)N3CCN(C(=O)c4ccco4)CC3)cn2c1N(CCC(C)C)CCN(C)C | x | 97.0 | -3.7 | x | x
CSc1nc(SCC(=O)NCc2ccco2)c2c3c(sc2n1)CN(C)CC3 | 88.0 | 72.0* | -10.3 | -0.4 | -3.3
CSc1ccccc1C(=O)Nc1ncc(C)s1 | 97.2 | 104.0 | 4.1 | 55.4* | -6.3
O=C(C=Cc1ccccc1)c1cc(Br)ccc1O | x | 95.0 | 43.3* | x | x
Cc1nc2c(Br)c3nc(C(F)(F)F)[nH]c3c(Br)c2[nH]1 | 108.0 | 103.0 | 17.4 | 0.0 | 8.6
O=C(Nc1ccccc1)Nc1ccc(C(=O)N2CCCC2)cc1 | 120.1 | 96.0 | 11.3 | 58.1* | 16.3
CCOC(=O)C1(C)CCN1C(=O)c1cncc(Br)c1 (stereo unspecified) | x | 98.0 | 2.5 | x | x
O=S1(=O)C=C(Oc2ccc3ccccc3c2)c2ccccc21 | 96.2 | 99.0 | 37.0* | 8.2 | -4.0
Cc1ccc(C(C)C)cc1NC(=O)Nc1ccc([N+](=O)[O-])cc1 | 110.8 | 97.0 | 19.6 | 5.4 | 6.0
COc1ccc(OC)c(CN2C(=O)CSCC2(C)C(=O)Nc2c(C)cccc2C)c1 (stereo unspecified) | x | x | 2.5 | x | x
Oc1cc2c(cc1O)[C@H]1c3ccc(O)c(O)c3OC[C@@]1(O)C2 | 83.9 | 97.0 | 37.3* | x | 10.2
CCCCNC(=O)C1(C)CCCCN1C(=O)c1cc2ccccc2s1 (stereo unspecified) | x | 104.0 | 18.0 | x | x
CC(C)NC(=O)C1(C)CN(S(C)(=O)=O)CC(=O)N1Cc1ccc2c(c1)OCO2 (stereo unspecified) | x | x | 5.6 | x | x
c1ccc2c(Nc3nc4c(s3)CCCC4)cccc2c1 | 116.4 | 103.0 | 45.4* | 1.5 | 2.3
SMILES | Yeast superoxide | ABCB6 inh 2 | SKN-1 block | Platelet DG rel | VLA-4 inh
CCCCCCCCNC(=O)C(CCC(=O)OCc1ccccc1)NC(C)=O (stereo unspecified) | 105.1 | 103.0 | 53.2* | 0.8 | 6.6
COc1ccc(-c2cc3nc(C)n(N)c(=O)c3s2)cc1 | 98.8 | 95.0 | 17.8 | 87.0* | 0.8
Cc1cnc2nc(-c3ccccc3)ccc2c1 | x | 95.0 | 26.8 | x | x
CCCNC(=O)C1(C)CCN(C(=O)/C=C/c2ccccc2)C1 (stereo unspecified) | x | 98.0 | 7.5 | x | x
CCCCCNC(=O)c1ccccc1SC | 85.8 | 102.0 | 34.9* | -12.7 | 0.1
NC(=O)c1ccc(NC(=O)c2cc(S(=O)(=O)N3CCCCC3)ccc2N2CCOCC2)cc1 | 80.4 | 95.0 | -6.5 | x | 20.2
O=C(Nc1ccc2oc(-c3ccccc3)nc2c1)C1CCCO1 (stereo unspecified) | 110.9 | 96.0 | 5.0 | 8.4 | 4.9
COc1cc(SC)ccc1C(=O)Nc1ccc(Br)cn1 | 97.7 | 94.0 | 22.9 | 13.5 | 10.1
COc1ccc(O)cc1CN1CCN(c2ncc(Cc3ccccc3)cn2)CC1 | x | x | 3.8 | x | x
Fc1ccc(-n2cc(-c3ccccc3)c3c(N4CCOCC4)ncnc32)cc1 | 109.4 | 92.0 | -2.2 | 0.2 | -8.4
Cc1c(C#N)c(O)n(CCO)c(=O)c1N=Nc1ccc2c(c1)COC2=O | 116.1 | 91.0 | 47.6* | 7.0 | -1.6
Cc1nc(N2CCN(S(=O)(=O)c3cccs3)CC2)c2c(-c3ccccc3)c(C)sc2n1 | x | 95.0 | 27.6 | x | x
O=c1[nH]c(SCCc2ccccc2)nc2c1CCC2 | x | 102.0 | -1.0 | x | x
Cc1cccnc1C(NC(=O)C1CCN(CCCc2ccccc2)CC1)c1ccc(F)cc1 (stereo unspecified) | x | 97.0 | 4.9 | x | x
Cc1ccc(C(C#N)c2ccc3c(C(F)(F)F)cc(C(F)(F)F)nc3n2)cc1 (stereo unspecified) | 123.6 | 99.0 | 43.8* | -0.2 | 9.0
CCCCN(C=O)c1c(CC)nc2c(OCc3ccc(C(F)(F)F)cc3)cccn12 | x | 104.0 | -2.6 | x | x
O=C(C[C@@H]1C=C[C@H](NC(=O)Cc2ccccn2)[C@@H](CO)O1)NCCc1ccccc1 | x | x | 13.1 | x | x
O=C1c2cccc3cc([N+](=O)[O-])cc(c23)C(=O)N1CCN1CCCC1 | x | 99.0 | 3.5 | -1.1 | x
Cc1ccsc1/C=C1\CCc2ccccc2C1=O | 102.2 | 99.0 | 4.0 | 63.6* | 12.1
c1cnc2ccc(-c3ccc4ncccc4c3)cc2c1 | 90.3 | 94.0 | 73.8* | 4.4 | 2.4
N/C(=N\OC(=O)c1ccc(Cl)cc1Cl)c1ccccc1 | 137.6 | 99.0 | 56.0* | 44.8 | -5.5
O=C(NNC(=S)Nc1ccc(Br)cc1)c1cccnc1 | 87.3 | 101.0 | 2.4 | 10.7 | -4.2
Cc1ccc(/C=N/NC(=O)c2nn(C)cc2Cl)cc1 | 93.2 | 99.0 | 2.6 | 53.2* | 12.4
CCC(c1nnnn1Cc1ccc2c(c1)OCO2)N1CCN(c2ccc(F)cc2)CC1 (stereo unspecified) | 101.1 | 101.0 | 35.8* | 10.3 | 7.5
CCN(CC)C(=O)c1ccc2nc3ccccc3nc2c1 | 37.1* | 108.0 | -1.0 | -3.3 | 22.5
COc1ccc(OC)c(CC(=O)Nc2ccc3c(c2)c(=O)n(C)n3Cc2cccc(C(F)(F)F)c2)c1 | x | 92.0 | 7.1 | x | x
c1ccc(-n2nnc(-c3nccs3)n2)cc1 | 95.3 | 98.0 | 36.4* | 9.5 | 3.4
CC1Cc2ccccc2N1C(=O)C1CCN(S(=O)(=O)Cc2ccccc2)CC1 (stereo unspecified) | 103.9 | 146.0 | 31.9* | 2.7 | 13.4
COc1ccc(NC(=O)c2ccccn2)cc1 | 89.0 | 91.0 | 17.9 | 57.6* | 7.8
